We go through eight compounds from PubChem BioAssay (NCI).

Some test systems named below: NCI-H23 lung; NCI-H226 lung; NCI-H322M lung; HOP-62 NSCLC; NCI-H460 lung; NCI-H522 lung; A549/ATCC NSCLC; 786-0 renal; COLO 205 colon; DU-145 prostate; K-562 leukemia; MALME-3M melanoma; MDA-MB-231 breast; RXF 393 renal; SF-268 CNS; SF-295 CNS; SF-539 CNS; UACC-257 melanoma; M14 melanoma; HCT-15 colon.
Holding throughout (assay): NCI-60 one-dose screen, 48 h (100 = growth as untreated, 0 = no growth, -100 = all killed)
Common to all, as to details: 10 µM

About 83,000 compounds went through this panel and 20% of them were active in at least one assay; those are over-represented in the sample as a whole.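 The test compound was applied at a single concentration to cells in 96-well plates for 48 hours, and percent growth was recorded.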 Unmarked numbers belong to inactive results. Active and inactive are the calls of the source. Rule for the calls: active = growth percent below 10; inactive = the rest.

For `CCOC(=O)C(=Cc1ccc(Br)cc1)C(=O)OCC`, the growth was 17.6% in the experiment with NCI-H23 lung; -33.6% (active) in the experiment with NCI-H226 lung; 39% with NCI-H322M lung; 0.525% (active) with HOP-62 NSCLC; 22.4% in the experiment with NCI-H460 lung; -65.1% (active) in the experiment on NCI-H522 lung. For the same compound, the growth in the experiment on A549/ATCC NSCLC is -25.6% (active); in the experiment on 786-0 renal it was -79% (active); in the experiment with COLO 205 colon it was -70.5% (active); in the experiment with DU-145 prostate it was 6.17% (active); with K-562 leukemia it was 0.625% (active); in the experiment with MALME-3M melanoma it was -49.5% (active). Also, the growth with MDA-MB-231 breast is 4.72% (active); with RXF 393 renal, -75% (active); in the experiment with SF-268 CNS, -6.93% (active); with SF-295 CNS it was 38.3%; in the experiment on SF-539 CNS it was 8.53% (active); in the experiment on UACC-257 melanoma, -37.8% (active). Moreover, the results for the growth in the experiment with M14 melanoma and in the experiment on HCT-15 colon were -22% (active) and -42.1% (active), respectively.
Take `Cc1ccc(C(=O)Nc2cccc(F)c2)cc1NC(=O)C1(c2ncnc3[nH]ccc23)CC1`: the growth in the experiment with NCI-H23 lung was 68.2%; in the experiment on NCI-H226 lung it was 67.4%; in the experiment on NCI-H322M lung it was 116%; in the experiment with HOP-62 NSCLC, 67.4%; in the experiment with NCI-H460 lung, 96.2%; with NCI-H522 lung, 61%. The growth in the experiment on A549/ATCC NSCLC is 82.4%; in the experiment with 786-0 renal it was 110%; in the experiment on COLO 205 colon, 59.1%; with DU-145 prostate, 106%; with K-562 leukemia, 6.39% (active); with MALME-3M melanoma, 35%. Besides, the growth in the experiment with MDA-MB-231 breast is 54.8%; with RXF 393 renal it was 91.5%; in the experiment on SF-268 CNS it was 95.2%; in the experiment with SF-295 CNS, 89.3%; in the experiment on SF-539 CNS it was 73%; in the experiment on HCT-15 colon, 88.8%.
Consider `COc1cc(/C=N/NC(=O)c2ccccc2Nc2ccnc(C(F)(F)F)c2)ccc1O`, for which the growth with NCI-H23 lung is 91.8%; in the experiment on NCI-H226 lung it was 238%; in the experiment with NCI-H322M lung, 130%; in the experiment on HOP-62 NSCLC, 110%; in the experiment with NCI-H460 lung, 108%; in the experiment with NCI-H522 lung, 102%. The growth is 66.9% with A549/ATCC NSCLC; 106% with 786-0 renal; 115% in the experiment with COLO 205 colon; 130% in the experiment on DU-145 prostate; 90.4% in the experiment on K-562 leukemia; 121% in the experiment with MALME-3M melanoma. Also, the growth is 112% in the experiment on MDA-MB-231 breast; 105% in the experiment with SF-268 CNS; 114% in the experiment with SF-295 CNS; 112% in the experiment with SF-539 CNS; 126% in the experiment on UACC-257 melanoma; 89.7% in the experiment with M14 melanoma. The growth in the experiment on HCT-15 colon is 106%.
For `Cc1cc(N(CCCNc2ccnc3cc(Cl)ccc23)Cc2cccs2)nc(Cl)n1`, the growth in the experiment with NCI-H23 lung is 25.3%; in the experiment with NCI-H226 lung it was 52.5%; with NCI-H322M lung it was 72.9%; in the experiment on HOP-62 NSCLC, 41.1%; with NCI-H460 lung, 35.3%; in the experiment on NCI-H522 lung, 35.6%. The growth in the experiment with A549/ATCC NSCLC was 51.9%; in the experiment on 786-0 renal, 48.2%; with COLO 205 colon, -37.9% (active); in the experiment on DU-145 prostate it was 50.2%; with K-562 leukemia, 0.837% (active); with MALME-3M melanoma it was 37.9%. For the same compound, the growth in the experiment on MDA-MB-231 breast was 46.6%; with RXF 393 renal, 46.2%; with SF-268 CNS it was 61.9%; with SF-295 CNS, 36%; in the experiment on SF-539 CNS it was 56.3%; in the experiment on M14 melanoma it was 22.9%. Further, the growth in the experiment with HCT-15 colon was 24.3%.
With `Oc1[nH]c2cc(Cl)ccc2c1/C=c1/ccc2c(c1)N=C(c1cc(F)cc(F)c1)N=2`, the growth was 28.3% with NCI-H23 lung; 55.1% in the experiment on NCI-H226 lung; 49.1% in the experiment on NCI-H322M lung; 25.3% in the experiment on HOP-62 NSCLC; 6.1% (active) in the experiment with NCI-H460 lung; -3.39% (active) with NCI-H522 lung. In addition, the growth with A549/ATCC NSCLC is 37.9%; with 786-0 renal, 36.7%; in the experiment with COLO 205 colon, -0.0984% (active); with DU-145 prostate, -8.59% (active); in the experiment with K-562 leukemia, 10.3%; with MALME-3M melanoma, 51.4%. The growth in the experiment with MDA-MB-231 breast was 66.7%; in the experiment on RXF 393 renal, 1.45% (active); with SF-295 CNS, 13.5%; in the experiment with SF-539 CNS, 3.76% (active); in the experiment with UACC-257 melanoma, 55.6%; in the experiment on M14 melanoma it was -9.94% (active). The growth with HCT-15 colon is 37.3%.
As for `CCN(CC)CCNc1ccc(CO)c2oc3cc(Cl)ccc3c(=O)c12`, the growth in the experiment on NCI-H23 lung is 87.2%; with NCI-H226 lung it was 95.7%; in the experiment with NCI-H322M lung it was 97.4%; in the experiment with HOP-62 NSCLC, 88.4%; in the experiment with NCI-H460 lung, 88.2%; in the experiment with NCI-H522 lung, 77.9%. For the same compound, the growth with A549/ATCC NSCLC was 90.4%; in the experiment on 786-0 renal, 76%; in the experiment with COLO 205 colon, 68.4%; in the experiment with DU-145 prostate, 108%; in the experiment with K-562 leukemia, 81.8%; with MALME-3M melanoma, 112%. In addition, the growth in the experiment with MDA-MB-231 breast was 83.7%; in the experiment with RXF 393 renal it was 73.3%; in the experiment on SF-295 CNS it was 97.9%; in the experiment with SF-539 CNS it was 88.8%; in the experiment on UACC-257 melanoma it was -0.905% (active); in the experiment with HCT-15 colon it was 81%.
Consider `COc1ccccc1CNCCN1C(=O)c2ccc3c4c(ccc(c24)C1=O)C(=O)N(CCNCc1ccccc1OC)C3=O`, for which the growth in the experiment on NCI-H23 lung is -70.5% (active); with NCI-H226 lung, -74.7% (active); with NCI-H322M lung, -65.4% (active); in the experiment on HOP-62 NSCLC it was -79.8% (active); with NCI-H460 lung it was -91.3% (active); with NCI-H522 lung, -83.4% (active). The growth in the experiment with A549/ATCC NSCLC is -93% (active); in the experiment with 786-0 renal it was -82.4% (active); in the experiment with COLO 205 colon, -97.5% (active); with DU-145 prostate it was -100% (active); with K-562 leukemia, -43.8% (active); in the experiment with MALME-3M melanoma, -92% (active). In addition, the growth in the experiment with MDA-MB-231 breast is -18.4% (active); with SF-268 CNS it was -79.5% (active); in the experiment on SF-295 CNS it was -56.7% (active); in the experiment on SF-539 CNS, -97.3% (active); in the experiment with UACC-257 melanoma, -96.4% (active); in the experiment with M14 melanoma, -94% (active). The growth in the experiment on HCT-15 colon was -77.1% (active).
For the compound `Clc1ccc(Nc2ccnc(NCCNc3ccnc4cc(Cl)ccc34)n2)cc1`, the growth in the experiment with NCI-H23 lung is 47.6%; in the experiment on NCI-H226 lung it was 63.3%; with NCI-H322M lung it was 20.1%; in the experiment on HOP-62 NSCLC, 66.7%; in the experiment on NCI-H460 lung, 7.77% (active); with NCI-H522 lung, -34.5% (active). Further, the growth with A549/ATCC NSCLC is 10.8%; in the experiment on 786-0 renal, -62% (active); with COLO 205 colon, -91% (active); with DU-145 prostate, 36%; in the experiment on K-562 leukemia it was -54.6% (active); in the experiment with MALME-3M melanoma, -83.6% (active). Besides, the growth in the experiment on MDA-MB-231 breast was -20.4% (active); in the experiment with RXF 393 renal, 0.0582% (active); in the experiment on SF-268 CNS it was -10.7% (active); in the experiment on SF-295 CNS, -58.9% (active); in the experiment with SF-539 CNS, -94.5% (active); in the experiment on M14 melanoma, -86.8% (active). The growth in the experiment on HCT-15 colon is 3.75% (active).
